PubChem BioAssay (NCATS)
Records with an inconclusive call do not appear. Where a call stands in place of a potency, no number is given. Unmarked numbers belong to inactive results. Activity calls are given as the source filed them. The call rests on the fitted dose curve; in most records, active means well fitted inhibition curve with a large enough effect; inconclusive means small, poorly fitted or top-dose-only effect; inactive means no such curve, though single readings can be large or run the other way. Where a SMILES comes first, the peptide text is derived from it. The star is where a group is joined. AFC = O=c1cc(C(F)(F)F)c2ccc(N*)cc2o1

How the values were obtained:
[1] = tested on: Zika virus NS2B-NS3 protease (unlinked complex); experiment: Primary screen GU Rhodamine qHTS for Zika virus inhibitors: Unlinked NS2B-NS3 protease assay (AID 1347159); further: nearly all actives have a fitted effect of over 60% in size
Procedure, shortened: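 In dose–response format, inhibition of unlinked protease (25 nM) was measured with 1.5 microM bis-peptide Rhodamine110 substrate. Aprotinin served as the intraplate control.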

[2] = tested on: Zika virus NS2B-NS3 protease (linked construct); experiment: Primary screen NINDS Rhodamine qHTS for Zika virus inhibitors (AID 1347160); further: nearly all actives have a fitted effect of over 55% in size
Procedure, shortened: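 Each compound, titrated, sat 15 min with 25 nM linked protease before 1.5 microM Rhodamine110 substrate went in. Fluorescence gain over the next 15 min, in pH 8.0 Tris with Tween 20, gave Hill-fitted curves.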
Potency means the concentration at half of the fitted maximal effect.

SMILES: CC1(C)CC[C@]2(C(=O)O)[C@H](O)C[C@]3(C)C(=CCC4[C@@]5(C)CC[C@H](O[C@@H]6O[C@H](CO[C@@H]7OC[C@H](O)[C@H](O)[C@H]7O[C@@H]7OC[C@@H](O)[C@H](O)[C@H]7O)[C@@H](O)[C@H](O)[C@H]6O[C@@H]6O[C@H](CO)[C@@H](O)[C@H](O)[C@H]6O)C(C)(C)C5CC[C@]43C)[C@@H]2C1 (some centres not stated)
- Potency [1]: inactive
- Potency [2]: inactive

SMILES: O=C1Nc2ccccc2C(O)(c2ccccc2)C1O (configuration not stated)
- Potency [1]: inactive
- Potency [2]: inactive

SMILES: C#CCN(Cc1cc2c(=O)n(C)c(CN3CCN(C)CC3)nc2cc1Cl)c1ccc(C(=O)NCc2cccnc2)cc1
- Potency [1]: inactive
- Potency [2]: inactive

SMILES: C[C@]12C=C[C@@]3(CCC4[C@](C)(CO)CCC[C@@]4(C)C3CC1)C2 (some centres not stated)
- Potency [1]: 22.4 µM (active)
- Potency [2]: inactive

SMILES: CCC(COC)n1nnc2c(Nc3ccc(OC)cc3C)nc(C)cc21 (configuration not stated)
- Potency [1]: inactive
- Potency [2]: inactive

SMILES: C[C@@H]1O[C@@H](O[C@@H]2[C@@H](O[C@@H]3O[C@@H](C)[C@H](O[C@@H]4OC[C@H](O)[C@H](O[C@@H]5OC[C@@H](O)[C@H](O)[C@H]5O)[C@H]4O)[C@@H](O[C@@H]4OC[C@](O)(CO)[C@H]4O)[C@H]3O)[C@H](OC(=O)[C@]34CCC(C)(C)C[C@H]3C3=CCC5[C@@]6(C)C[C@H](O)[C@H](O[C@@H]7O[C@H](CO[C@@H]8OC[C@H](O)[C@H](O)[C@H]8O)[C@@H](O)[C@H](O)[C@H]7O)C(C)(C)C6CC[C@@]5(C)[C@]3(C)C[C@H]4O)OC[C@H]2O)[C@H](O)[C@H](O)[C@H]1O (some centres not stated)
- activity change, negative = inhibition [1]: 11.8% [at 19.1 µM]
- activity change, negative = inhibition [2]: 1.34% [at 10.7 µM]

SMILES: Fc1ccc2nc(CCC#Cc3ccccn3)cn2c1
- Potency [1]: inactive
- Potency [2]: inactive

SMILES: C=CC(C)(O)C(O)CC1C(C)(O)C(O)C(O)C2C(C)(C)CCCC21C (configuration not stated)
- Potency [1]: inactive
- Potency [2]: inactive

SMILES: CC1CC(=O)C2=C(CCC3(O)C(O)c4c(O)cccc4C(=O)C23O)C1 (configuration not stated)
- Potency [1]: inactive
- Potency [2]: inactive

SMILES: CO[C@@H](C)Cn1c(=O)n(C)c2cnc3ccc(-c4cncc(C(C)(C)O)c4)cc3c21
- Potency [1]: inactive
- Potency [2]: inactive

SMILES: C[C@@]1(O)[C@H](O)[C@@H](CO)O[C@H]1n1ccc(N)nc1=O
- Potency [1]: inactive
- Potency [2]: inactive

SMILES: CC[C@H](NC(=O)[C@H](CS(=O)(=O)CC1CC1)N[C@@H](c1ccc(F)cc1)C(F)(F)F)C(=O)C(=O)NC1CC1
- Potency [1]: inactive
- Potency [2]: inactive

SMILES: C[C@@H]1O[C@@H](O[C@H]2[C@H](O)[C@@H](O)[C@H](OC[C@H]3O[C@@H](OC(=O)[C@]45CCC(C)(C)C[C@H]4C4=CCC6[C@@]7(C)CC[C@H](O[C@@H]8OC[C@H](O)[C@H](O[C@@H]9O[C@H](CO)[C@@H](O)[C@H](O)[C@H]9O)[C@H]8O)[C@@](C)(CO)C7CC[C@@]6(C)[C@]4(C)CC5)[C@H](O)[C@@H](O)[C@@H]3O)O[C@@H]2CO)[C@H](O)[C@H](O)[C@H]1O (some centres not stated)
- activity change, negative = inhibition [1]: 4.91% [at 19.1 µM]
- activity change, negative = inhibition [2]: 3.05% [at 10.7 µM]

SMILES: COc1cc2c(NC3CCN(CC4CCCCC4)CC3)nc(N3CCCN(C(C)C)CC3)nc2cc1OCCCN1CCCCC1
- Potency [1]: inactive
- Potency [2]: inactive

SMILES: COc1ccc(/C=C\C(=O)O)c(O[C@@H]2O[C@H](CO)[C@@H](O)[C@H](O)[C@H]2O)c1
- Potency [1]: inactive
- Potency [2]: inactive

SMILES: C[C@@H]1N[C@H]2N(C1=O)c1ccccc1[C@@]2(O)C[C@@H]1C(=O)N[C@@H](C)c2nc3ccccc3c(=O)n21
- Potency [1]: inactive
- Potency [2]: inactive

SMILES: CO[C@H]1C[C@@H]2CC[C@@H](C)[C@@](O)(O2)C(=O)C(=O)N2CCCC[C@H]2C(=O)O[C@H]([C@H](C)C[C@H]2CC[C@@H](OP(C)(C)=O)[C@H](OC)C2)CC(=O)[C@H](C)/C=C(\C)[C@@H](O)[C@@H](OC)C(=O)[C@H](C)C[C@H](C)/C=C/C=C/C=C/1C
- Potency [1]: inactive
- Potency [2]: inactive

SMILES: CCCCC1CCN(CCCC(=O)c2ccccc2C)CC1
- Potency [1]: inactive
- Potency [2]: inactive

SMILES: COc1ccc(CN2C(=O)C(=O)c3cc(S(=O)(=O)N4CCC[C@H]4COc4cccnc4)ccc32)cc1
- Potency [1]: inactive
- Potency [2]: inactive

SMILES: Nc1nc2c(c(N3CCNCC3)n1)CCC1=C2[C@@H]2CCCC[C@@H]2O1
- Potency [1]: inactive
- Potency [2]: inactive

SMILES: C[C@@H]1O[C@@H](O[C@H]2[C@H](O[C@H]3[C@H](O[C@H]4CC[C@@]5(C)C(CC[C@]6(C)C5CC=C5[C@@H]7CC(C)(C)CC[C@]7(C(=O)O[C@@H]7O[C@H](CO)[C@@H](O[C@@H]8O[C@@H](C)[C@H](O)[C@@H](O)[C@H]8O)[C@H](O)[C@H]7O)CC[C@]56C)C4(C)C)OC[C@H](O)[C@@H]3O)O[C@H](CO)[C@@H](O)[C@@H]2O)[C@H](O)[C@H](O)[C@H]1O (some centres not stated)
- activity change, negative = inhibition [1]: 6.71% [at 19.1 µM]
- activity change, negative = inhibition [2]: 35.2% [at 10.7 µM]

SMILES: O=C(O)c1cccc(S(=O)(=O)N2CCc3ccccc3C2)c1
- Potency [1]: inactive
- Potency [2]: inactive

SMILES: COc1ccc(N(C)c2nc(C)nc3ccccc23)cc1
- Potency [1]: inactive
- Potency [2]: inactive

SMILES: CC(Cc1cc2c(c(C(N)=O)c1)N(CCCO)CC2)NCCOc1ccccc1OCC(F)(F)F (configuration not stated)
- Potency [1]: inactive
- Potency [2]: inactive

SMILES: NC(=O)c1csc(C2OC(CO)C(O)C2O)n1 (configuration not stated)
- Potency [1]: inactive
- Potency [2]: inactive

SMILES: C[C@@H]1O[C@@H](O[C@H]2[C@H](OC(=O)[C@]34CCC(C)(C)C[C@H]3C3=CCC5[C@@]6(C)C[C@H](O)[C@H](O[C@@H]7O[C@H](CO)[C@@H](O)[C@H](O)[C@H]7O)[C@@](C)(CO)C6[C@H](O)C[C@@]5(C)[C@]3(C)C[C@H]4O)OC[C@H](O)[C@@H]2O)[C@H](O)[C@H](O)[C@H]1O[C@@H]1OC[C@@H](O)[C@H](O[C@H]2OC[C@](O)(CO)[C@H]2O)[C@H]1O (some centres not stated)
- activity change, negative = inhibition [1]: 7.01% [at 19.1 µM]
- activity change, negative = inhibition [2]: 18.3% [at 10.7 µM]

SMILES: COC(=O)CC(C)(O)CC(=O)OCc1ccc(O[C@@H]2O[C@H](CO)[C@@H](O)[C@H](O)[C@H]2O)cc1 (some centres not stated)
- Potency [1]: inactive
- Potency [2]: inactive

SMILES: Oc1ccc(CNc2ccccc2F)c2cccnc12
- Potency [1]: inactive
- Potency [2]: inactive

SMILES: CC1CCC2(C=O)C(CO)=CCCC2C1(C)CC(=O)O (configuration not stated)
- Potency [1]: 11.2 µM (active)
- Potency [2]: 12.6 µM (active)

SMILES: COc1ccc(CNC(=O)c2cc(-c3cncc(C)c3)ncc2-c2nccs2)nc1OC
- Potency [1]: inactive
- Potency [2]: inactive

SMILES: CC1OC(OCC2OC(OC3CCC4(C)C(CCC5(C)C4CC=C4C6CC(C)(C)CCC6(C(=O)OC6OC(CO)C(O)C(O)C6O)CCC45C)C3(C)CO)C(O)C(O)C2O)C(O)C(O)C1O (configuration not stated)
- Potency [1]: inactive
- Potency [2]: inactive

SMILES: CCOCCn1nc(CC)c2nc(N3CCC(C(=O)O)CC3)nc(Nc3cc(C)ccn3)c21
- Potency [1]: inactive
- Potency [2]: inactive

SMILES: COCCOc1cnc2ccn([C@H](C)c3nnc4c(F)cc(-c5cnn(C)c5)cn34)c(=O)c2c1
- Potency [1]: inactive
- Potency [2]: inactive

SMILES: CC1CCC2(C(=O)O)CCC3(C)C(=CCC4C5(C)CCC(OC(=O)/C=C/c6ccccc6)C(C)(C)C5CCC43C)C2C1C (configuration not stated)
- Potency [1]: inactive
- Potency [2]: inactive

SMILES: CCOc1ccc2nc(SCCN3CCOCC3)[nH]c2c1
- Potency [1]: inactive
- Potency [2]: inactive

SMILES: CCN1CCN(Cc2ccc(NC(=O)c3ccc(C)c(NC(=O)c4cncc(-c5cccs5)c4)c3)cc2C(F)(F)F)CC1
- Potency [1]: inactive
- Potency [2]: inactive

SMILES: COc1ccc([C@@]2(O)c3c(ccc(CC=C(C)C)c3O)NC(=O)[C@@H]2OC)cc1
- Potency [1]: inactive
- Potency [2]: inactive

SMILES: C=C(C)C1CC[C@]2(C(=O)O)CC[C@]3(C(=O)O)[C@H](CCC4[C@@]5(C)CC[C@H](O)C(C)(C)C5CC[C@]43C)C12 (some centres not stated)
- Potency [1]: inactive
- Potency [2]: inactive

SMILES: Cc1cc(C)c2c(N)c(C(=O)NCc3ccc(Cl)cc3)sc2n1
- Potency [1]: inactive
- Potency [2]: inactive

SMILES: CC1=C2C(O)C(=O)OC(c3ccoc3)C2(C)CCC1O (configuration not stated)
- Potency [1]: inactive
- Potency [2]: inactive

SMILES: COc1ccc([C@@H]2OC[C@H]3[C@@H]2CO[C@@H]3c2ccc(OC3OC(CO)C(O)C(O)C3O)c(OC)c2)cc1OC (some centres not stated)
- Potency [1]: inactive
- Potency [2]: inactive

SMILES: CC(=O)N[C@@H](Cc1c[nH]c2ccccc12)C(=O)N[C@@H](CCC(=O)O)C(=O)N[C@@H](Cc1cnc[nH]1)C(=O)N[C@@H](CC(=O)O)C(=O)Nc1ccc2c(C(F)(F)F)cc(=O)oc2c1 (Ac-WEHD-{AFC})
- Potency [1]: inactive
- Potency [2]: inactive

SMILES: COc1cc(O)c2c(c1)C1=C[C@H](O)[C@@H](O)C[C@]1(C)OC2=O
- Potency [1]: inactive
- Potency [2]: inactive

SMILES: C[C@@H]1O[C@@H](O[C@H]2[C@@H](OC(=O)[C@]34CCC(C)(C)CC3C3=CCC5[C@@]6(C)C[C@H](O)[C@H](O[C@@H]7O[C@H](C(=O)O)[C@@H](O)[C@H](O)[C@H]7O)[C@@](C)(C(=O)O)C6CC[C@@]5(C)[C@]3(C)CC4)OC[C@H](O)[C@@H]2O)[C@H](O)[C@H](O)[C@H]1O[C@@H]1OC[C@@H](O)[C@H](O)[C@H]1O (some centres not stated)
- Potency [1]: inactive
- Potency [2]: inactive

SMILES: COC(=O)c1ccc(OC(CO)C(O)c2ccc(O)c(OC)c2)c(OC)c1 (configuration not stated)
- Potency [1]: inactive
- Potency [2]: inactive

SMILES: COc1cc(OC)c(/C=C/S(=O)(=O)Cc2ccc(OC)c(NCC(=O)O)c2)c(OC)c1
- Potency [1]: inactive
- Potency [2]: inactive

SMILES: CC1CCC2(OC1)OC1CC3C4CC=C5CC(O)CC(O[C@@H]6OC[C@@H](O)[C@H](O)[C@H]6O)C5(C)C4CCC3(C)C1(O)C2C (some centres not stated)
- Potency [1]: inactive
- Potency [2]: inactive

SMILES: C=C1C[C@]23C[C@H]1[C@@H](O)C[C@H]2[C@@]12C=C[C@H](O)[C@@](C)(C(=O)O1)[C@H]2[C@@H]3C(=O)O
- Potency [1]: inactive
- Potency [2]: inactive

SMILES: CCOc1cc(C)c(Cl)cc1S(=O)(=O)n1cnc2ccccc21
- Potency [1]: inactive
- Potency [2]: inactive

SMILES: C/C1=C\C[C@]2(C)C(=O)C(O)=C([C@H](C)CO)[C@H]2C/C=C(\C)[C@@H](O)CC/C(C)=C/CC1
- Potency [1]: inactive
- Potency [2]: inactive

SMILES: C1CCC[C@H]2CCCN3CC[C@@H](CCCCCC[C@@H]4CCCN5CC[C@@H](CC1)O[C@@H]45)O[C@@H]23
- activity change, negative = inhibition [1]: -7.05% [at 0.23 µM]
- activity change, negative = inhibition [2]: 20.2% [at 0.092 µM]
